Source: ChEMBL document CHEMBL1157539, “Thousands of chemical starting points for antimalarial lead identification” (Nature, 2010)

Columns and labels:
Type in all cases: functional
Plasmodium falciparum [1] = assay: GSK_TCMDC: Inhibition of Plasmodium falciparum 3D7 in whole red blood cells, using parasite LDH activity as an index of growth. Test compounds present at 2uM
Plasmodium falciparum [2] = assay: GSK_TCMDC: Inhibition of Plasmodium falciparum Dd2 in whole red blood cells, using parasite LDH activity as an index of growth. Test compounds present at 2uM
HepG2 = assay: GSK_TCMDC: Percent inhibition of human HepG2 cell line. Test compounds present at 10uM.

SMILES	Inhibition (Plasmodium falciparum [1])	Inhibition (Plasmodium falciparum [2])	Inhibition (HepG2)
NCCO.O=C(Nc1ccc([N+](=O)[O-])cc1Cl)c1cc(Br)cc(Cc2ccccc2)c1O	84%	96%	75%
Nc1cccc(CNCc2ccc(-c3ccc(-c4nc5ccccc5[nH]4)s3)cc2)c1.O=C(O)C(F)(F)F	100%	93%	12%
CC(=O)N(C)c1cccc(C(=O)Nc2cccc(-c3ccc(-c4nc5cc(C(F)(F)F)ccc5[nH]4)cc3)c2)c1	90%	31%	63%
CCOc1ncccc1CN1CCC(N2CCc3cc(NC(=O)c4ccco4)ccc32)C1 (centres undefined)	90%	94%	3%
CCCCCCN(CCCCCC)CCCCNc1c2ccc(Cl)cc2nc2ccc(OC)cc12.Cl	100%	94%	65%
OC(c1ccc2ccccc2c1)C1CN(CCc2ccccc2)CCC1(O)c1ccccc1 (centres undefined)	99%	96%	1%
Cc1nnsc1C(=O)Nc1ccc(-c2ccc(-c3nc4ccccc4[nH]3)s2)cc1	92%	38%	49%
CN(C)CCCNc1c2ccccc2nc2ccccc12	91%	4%	31%
CCCCCN1CCCC(CNS(=O)(=O)c2cccc(C(=O)Nc3ccc(C(F)(F)F)cc3)c2)C1.O=C(O)C(F)(F)F (centres undefined)	96%	2%	27%
COc1ccc(CCNCCCCCNCCc2ccc(Cl)cc2)cc1OC.Cl	100%	0%	32%
O=C(c1ccc(-c2ccc(-c3nc4cc(F)ccc4[nH]3)cc2)cc1)N1CCCCC1CN1CCC(O)C1 (centres undefined)	90%	100%	24%
C=C[C@]1(C)C[C@@H](OC(=O)c2cncn(COC)c2=O)[C@]2(C)[C@H](C)CC[C@]3(CCC(=O)[C@H]32)[C@@H](C)[C@@H]1O	96%	7%	0%
CCN1CCC(N(Cc2ccc(-c3ccc(C(F)(F)F)cc3)cc2)C(=O)Cn2c(CCc3cccc(F)c3F)cc(=O)c3ccccc32)CC1.O=C(O)C(O)C(O)C(=O)O	94%	94%	100%
COc1cccc2c(C)cc(NCc3ccc(Cl)cc3)nc12	97%	5%	7%
Cc1ccc(Nc2nc(-c3ccccn3)cs2)nc1	94%	97%	60%
CC1CN(c2cnn(Cc3cccc(NC(=O)Nc4ccc(-c5ccccc5)cc4)c3)c(=O)c2Cl)CC(C)N1.O=C(O)C(F)(F)F (centres undefined)	100%	67%	6%
Cl.NOCCCOc1ccc(Cl)cc1	98%	0%	12%
O=C(/C=C/c1ccc(Cl)c(Cl)c1)NCCCCN1CCCN(C(=O)Nc2ccc(F)c(Cl)c2)CC1	87%	2%	69%
Cc1ccc(NC(=O)c2ccc(-c3cc4cc(Cl)c(Cl)cc4[nH]3)cc2)cc1OCCN1CCCC1.O=C(O)C(F)(F)F	100%	90%	7%
Cc1cccc2nc(-c3cccc(-c4ccc(NC(=O)Nc5ccc(F)c(F)c5F)cc4)c3)[nH]c12	100%	100%	61%
COc1ccc2nccc(CCC3(O)CCC(NCc4cc5c(cc4F)SCC(=O)N5)CC3)c2c1 (centres undefined)	87%	48%	9%
O=C(NCCCN1CCC(N2CCCCC2)CC1)c1ccc2nc(N3CCCCC3)sc2c1	89%	20%	11%
COc1cc2nc(N3CCC(CNC(=O)c4ccc(-c5ccc(C(=O)N(C)C)cc5C)cc4)CC3)nc(N3CCN(C)CC3)c2cc1OC	88%	84%	26%
N#Cc1cccc(CN(Cc2ccc(Cl)c(Cl)c2)S(=O)(=O)c2cccc([N+](=O)[O-])c2)c1	100%	73%	3%
O=C(NCCCN1CCOCC1)c1cccc(Nc2nccc(Nc3ccc(Oc4ccccc4)cc3)n2)c1	98%	22%	34%
Cc1cc(N2CCN(C(=O)OC(C)(C)C)CC2)ccc1N	92%	38%	11%
COc1cc(N)c(Cl)cc1C(=O)NCC1CCN(c2nc(C)cc(C)n2)CC1	96%	95%	0%
O=C(/C=C/c1ccc(Cl)c(Cl)c1)NCCCCCN1CCC(NC(=O)Nc2cc(Cl)cc(Cl)c2)CC1	94%	5%	98%
